Rows were chosen to be rich in hits. Some 11% of all compounds tested hit in one or more screens of this group.
AmpC inh no detg: AmpC beta-lactamase inhibition without detergent. AmpC nitrocefin hydrolysis, absorbance 480 nm, 0.0001% Triton. hit rate 0.52% among 330,000. Potency, µM (series often up to 57.1 µM), without a hit: top-dose activity change, negative = inhibition, most hits filed as inhibitors. P00811;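 note: plate controls were no compound for no effect and no enzyme for full effect; nearly all actives have a fitted effect of over 20% in size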
Target sequence (P00811 whole entry, looked up): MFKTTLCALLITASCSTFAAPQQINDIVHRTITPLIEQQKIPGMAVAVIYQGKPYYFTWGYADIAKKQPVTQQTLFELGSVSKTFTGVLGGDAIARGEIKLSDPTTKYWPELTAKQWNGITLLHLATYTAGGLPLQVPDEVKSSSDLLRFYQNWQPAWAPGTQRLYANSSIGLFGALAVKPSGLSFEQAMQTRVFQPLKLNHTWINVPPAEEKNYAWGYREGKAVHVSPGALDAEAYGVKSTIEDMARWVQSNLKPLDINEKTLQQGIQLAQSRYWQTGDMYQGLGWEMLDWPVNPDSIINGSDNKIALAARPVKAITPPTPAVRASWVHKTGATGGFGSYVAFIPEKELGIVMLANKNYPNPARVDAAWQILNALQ
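AmpC (5.3 nM in the dispensed reagent) in 20 mM phosphate pH 7.0 with 0.01% (detergent screen) or 0.0001% Triton X-100 was preincubated with compounds for 15 min at room temperature. Nitrocefin was then added from an 800 uM solution, and hydrolysis was followed at 480 nm.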
HCV inhibitor: inhibitors of hepatitis C virus infection. Huh7.5.1 HCVcc-Cre infection, luciferase reporter, 44 h. Potency, µM (series often up to 41.8 µM), without a hit: top-dose activity change, negative = inhibition, usual class: inhibitors. hit rate 3.4% among 340,000. AID 651820
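Antiviral activity was scored by luciferase reporter output from cells infected with HCVcc-Cre (~0.5 moi) in presence of compound, 44 h infection period, cells seeded 1,000/well 4 h prior.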
Pf growth 48h: inhibits P. falciparum growth in the first generation, 48 h | AID 504832 | hit rate 5.9% among 310,000 | P. falciparum luciferase growth in erythrocytes, 48 h | Potency, µM (doses to about 28.7 µM), for the others: at the highest dose activity change, negative = inhibition, usual class: inhibitors
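Firefly luciferase activity from engineered P. falciparum reports growth; inhibitors lower the luminescent signal. Cultures contained 2% hematocrit erythrocytes at 0.1% final parasitemia.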
AmpC inh detg: inhibitors of E. coli AmpC beta-lactamase with detergent | hit rate 0.041% among 370,000 | Potency, µM (doses to about 114 µM), without a hit: top-dose activity change, negative = inhibition, most hits filed as inhibitors | AmpC hydrolysis of nitrocefin, absorbance 480 nm, 0.01% Triton | P00811 | AID 485294;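 note: 0% = no-compound wells and -100% = no-enzyme wells; nearly all actives have a fitted effect of over 25% in size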
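20 mM phosphate pH 7.0 + 0.01% (detergent screen) or 0.0001% Triton X-100; 5.3 nM AmpC reagent; cpd preinc 15 min RT; nitrocefin (800 uM stock) to start; A480 q20 s × 4 min; Activity was normalised to no-enzyme and no-compound control wells.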
Pf growth 96h: P. falciparum growth inhibition at 96 hour, primary screen for plastid delayed-death inhibitors; hit rate 6.9% among 320,000; AID 504834; P. falciparum luciferase reporter growth, 96 h; Potency, µM (top dose mostly 28.7 µM), for inactives: top-dose activity change, negative = inhibition, usual class: inhibitors
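Plates of compound plus infected erythrocytes (2% hematocrit, 0.05% parasitemia final) incubate 96 hours, 37 C, 5% CO2. Detection reagent added; reduced luminescence from the parasites' luciferase reporter flags inhibition.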
AMA1-RON2 inh: disrupts binding of P. falciparum AMA1 to RON2 | AlphaScreen AMA1-biotinylated RON2 peptide binding | Potency, µM (series often up to 58.2 µM), for inactives: top-dose activity change, negative = inhibition, hits mostly inhibitors | hit rate 0.2% among 360,000;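 note: 0% = vehicle wells and -100% = peptide control; nearly all actives have a fitted effect of over 45% in size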
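AMA1 (3D7) with his tag at 25 nM final met compounds first, then biotinylated RON2 peptide at 25 nM; detection used donor plus acceptor beads, 10 µg/mL apiece, read by AlphaScreen after 30 min at room temperature.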
An asterisk follows results filed as active; i = inactive; ? = inconclusive; . = no result shown; [ ] = remark or other dose. Calls come from the whole dose curve; as a rule, active = well fitted curve in the direction sought with a large enough effect; inconclusive = small, poorly fitted or top-dose-only effect, or another doubt; inactive = no such curve, though single readings can be large; an effect the other way counts as inactive or inconclusive. Unless noted, % is set by controls: 0 for no effect and ±100 for the full control effect; potency is the fitted concentration of half-maximal effect.

SMILES	AmpC inh no detg	HCV inhibitor	Pf growth 48h	AmpC inh detg	Pf growth 96h	AMA1-RON2 inh
COc1ccc(-c2ncncc2-c2ccccc2)c(O)c1	-18.3%	-6.2%	?	1.2%	?	-13.7%
CCOC(=O)C1CCN(C(=O)c2nn(-c3ccc(C)cc3)c(=O)c3c2c2ccccc2n3C)CC1	.	.	.	3.2%	.	.
COc1cc(C2NC(=S)NC(c3ccccc3)=C2C(C)=O)ccc1O (centres undefined)	-37.7%	-2.4%	34.5%	1.9%	24.0%	7.2%
O=C(Nc1ccc(OC(F)F)c(Cl)c1)[C@@H]1CCCN1C(=O)c1cccs1	-16.7%	-3.8%	?	-1.2%	4.15µM*	-11.2%
OCCC1CN(Cc2cccc3nonc23)CCN1C1CCCCC1 (centres undefined)	-14.0%	2.4%	-1.8%	6.7%	14.7µM*	0.0%
COc1ccc(C(=O)OCC(=O)NC(=O)NCc2ccccc2)cc1[N+](=O)[O-]	-12.2%	20.3%	4.9%	-2.1%	-14.1%	10.0%[11.6 µM]
CCn1c(SCC(=O)c2ccccc2)nnc1-c1cnccn1	-10.9%	-17.8%	60.7%	-5.1%	6.9%	8.0%
Cn1c(=O)n(-c2ccc3c(c2)OCO3)c2nc(-c3ccccc3)nc(C(N)=O)c21	.	.	.	1.8%	.	.
CN1C(=O)C[C@@H](C(=O)N[C@@H](Cc2cnc[nH]2)C(=O)N2CCC[C@H]2C(N)=O)NC1=O	.	.	1.7%	.	-12.7%	.
O=c1c2ccc(Cl)cc2[nH]c(=S)n1CCCN1CCOCC1	-25.5%	22.9%	15.0%	-11.6%	?	25.0%
N#CCSc1nc2ccccc2c(=O)n1CCCC(=O)NCc1ccco1	-20.1%	3.1%	-1.3%	-3.8%	-40.2%	-18.7%
CCN(c1ccccc1)S(=O)(=O)c1cccc(C(=O)NCC(c2ccco2)N2CCCC2)c1 (centres undefined)	96.2%	10µM*	?	?	?	-2.2%
COC(=O)c1cc(C(C)=O)c(C)[nH]c1=O	-4.7%	11.0%	-3.2%	4.6%	5.22µM*	-8.5%
CC(C)COc1ccc(-c2nnc(-c3ccco3)o2)cc1	8.6%	?	117.3%	-1.9%	?	-1.7%
COc1ccc(CC(=O)NCC(=O)Nc2ccccc2Br)cc1	0.6%	-0.8%	26.1%	?	42.9%	2.4%
CC(C)N(CCn1c(=S)[nH]c2ccccc2c1=O)C(C)C	-14.5%	-16.5%	.	-9.8%	2.94µM*	6.7%
Cc1cc(C)cc(NC(=O)Nc2ccc(-n3ccc(C(F)(F)F)n3)cc2)c1	-36.5%	?	11.7µM*	4.4%	?	6.7%
O=C(CN1CCN(CC(=O)Nc2ccccn2)CC1)Nc1ccccn1	-33.0%	-24.0%	1.0%	-7.5%	?	0.4%
C/C=C/c1cc(CN2CCN(c3ccccc3)CC2)c(O)c(OC)c1	-15.8%	9.6%	1.31µM*	-6.7%	1.65µM*	-29.4%
CC(C)NS(=O)(=O)c1ccc(NC(=S)NC(=O)c2ccc(-c3ccccc3)cc2)cc1	-37.3%	?	6.57µM*	3.5%	2.62µM*	47.5%
CN(C)S(=O)(=O)c1cccc(C(=O)Nc2ccc(S(=O)(=O)N3CCCC3)cc2)c1	-45.9%	-12.1%	11.7µM*	1.0%	?	-4.0%
Cc1ccc(NC(=O)CSc2nc3nc(C)c(Cc4ccccc4)c(C)n3n2)cc1	.	.	.	9.1%	.	.
COc1ccc(N(CC(=O)N2CCOCC2)S(C)(=O)=O)cc1Cl	-8.4%	-1.8%	-14.0%	0.7%	11.7µM*	-18.9%
O=S(=O)(Nc1cccc(-c2ccc(N3CCCC3)nn2)c1)c1ccc(F)c(C(F)(F)F)c1	.	.	.	1.4%	.	.
O=C(c1cnc(Cl)c(Cl)c1)N1CCN(S(=O)(=O)c2ccc3ccccc3c2)CC1	4.1%	11.2µM*	-9.6%	-3.9%	-2.3%	-10.4%
SMILES	AmpC inh no detg	HCV inhibitor	Pf growth 48h	AmpC inh detg	Pf growth 96h	AMA1-RON2 inh
Cc1c(O)ccc2cc(S(=O)(=O)c3ccccc3)c(=O)oc12	-15.2%	15.6%	6.7%[0.00184 µM]	-1.2%	11.7µM*	3.6%
O=C(c1cc([N+](=O)[O-])ccc1N1CCN(S(=O)(=O)c2ccc(Cl)c(Cl)c2)CC1)N1CCOCC1	-14.1%	0.1%	?	?	?	-15.6%
CCCc1nc(C(C)(C)O)c(C(=O)O)n1Cc1ccc(-c2ccccc2-c2nn[nH]n2)cc1	-57.2%	.	.	44.7µM*	.	.
Cc1cccc(NC(=O)Cn2nc(N3CCN(c4ccccc4)CC3)ccc2=O)c1C	.	.	.	2.4%	.	.
COc1ccc(OC)c(-n2nnnc2SCC(=O)NCCc2ccccc2)c1	-6.4%	?	50.8%	1.7%	9.28µM*	13.3%
O=C1N(Cc2cccc(Cl)c2)C[C@@H]2C[C@@H](c3cccc4cccnc34)N3CCC[C@@]123	65.6%	-29.0%	?	-3.7%	?	7.9%
CCOC(=O)N1CCN(C(=O)C2CC(=O)N(c3ccc(OC)cc3)C2c2ccc(OC)cc2)CC1 (centres undefined)	206.3%	4.3%	9.28µM*	-13.1%	?	4.6%
Cc1ccc(S(=O)(=O)N2CCN(C(=O)c3cc(C4CC4)nn3-c3ccccc3)CC2)cc1	.	.	.	.	.	-9.8%
COc1ccc(OC)c(NC(=O)C2=C(C)Nc3ncnn3C2c2cccs2)c1 (centres undefined)	-9.0%	1.5%	-13.6%	?	-17.7%	-2.9%
CCn1c(=O)n(CC)c2cc(N3CCCCC3)c(NC(=O)Nc3ccccc3C(F)(F)F)cc21	.	.	.	6.6%	.	.
COc1ccc(/C=C2\N=C(C)OC2=O)cc1OC	-21.3%	10.1%	10.1%	35.5µM*	2.2%	-7.7%
O=C1CC(C(=O)Nc2ccc(C(=O)N3CCOCC3)cc2)C2(CCCCC2)O1 (centres undefined)	5.01µM*	-7.2%	-2.5%	3.5%	.	-1.7%
CC(C)(C)C1CCC2(CC1)Nc1cccc3cccc(c13)N2	12.6µM*	6.0%	?	?	140.6%	-7.0%
CN(C)S(=O)(=O)c1cccc(NC(=O)CSc2ncnc3ccccc23)c1	-33.6%	7.94µM*	?	-8.9%	?	20.8%
Cc1ccc(-n2ncc(C(=O)NCCc3ccccc3)c2C2CCN(C(=O)OC(C)(C)C)CC2)c(C)c1	.	.	.	1.8%	.	.

Assay outcomes (PubChem)
